PubChem BioAssay (EPA / NIEHS)
Active and inactive are the calls of the source. The calls were made as follows: active = hit-call score of the fitted dose curve at least 0.9, where 1 is the maximum; inactive = score below 0.9.

Legend:
[1] = read-out: Thrombomodulin, THBD (gene 7056); assay: BSK_CASM3C_Thrombomodulin: BioMAP Diversity Plus: CASM3C Assay for Thrombomodulin Biomarker Activity (AID 2283051); details: primary human coronary artery smooth muscle cells; actives raise or lower the signal;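 also: thrombomodulin protein level measured by ELISA 24 h after dosing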
[2] = read-out: Tissue Factor, F3 (gene 2152); assay: BSK_CASM3C_TissueFactor: BioMAP Diversity Plus: CASM3C Assay for Tissue Factor Biomarker Activity (AID 2283052); details: primary human coronary artery smooth muscle cells; actives raise or lower the signal;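 also: cell surface tissue factor protein level read by ELISA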
[3] = read-out: Interferon-gamma inducible Protein 10 (IP10), CXCL10 (gene 3627); assay: BSK_hDFCGF_IP10: BioMAP Diversity Plus: hDFCGF Assay for Interferon-gamma inducible Protein 10 (IP10) Biomarker Activity (AID 2283053); details: primary human foreskin fibroblasts; actives raise or lower the signal
Method in brief: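 Human foreskin fibroblast primary cells (hDFCGF system) were dosed with chemical and assayed at 24 h; IP-10 measured by ELISA. Activity fitted bidirectionally relative to DMSO negative control as baseline.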

[4] = read-out: Urokinase-type plasminogen activator receptor (uPAR), PLAUR (gene 5329); assay: BSK_CASM3C_uPAR: BioMAP Diversity Plus: CASM3C Assay for Urokinase-type plasminogen activator receptor (uPAR) Biomarker Activity (AID 2283054); details: primary human coronary artery smooth muscle cells; actives raise or lower the signal;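 also: cell-surface uPAR protein level quantified by ELISA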
[5] = read-out: Vascular cell adhesion molecule 1 (VCAM1), VCAM1 (gene 7412); assay: BSK_CASM3C_VCAM1: BioMAP Diversity Plus: CASM3C Assay for Vascular cell adhesion molecule 1 (VCAM1) Biomarker Activity (AID 2283055); details: primary human coronary artery smooth muscle cells; actives raise or lower the signal;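 also: VCAM-1 protein level quantified by ELISA on the cells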
[6] = read-out: Collagen III, COL3A1 (gene 1281); assay: BSK_hDFCGF_CollagenIII: BioMAP Diversity Plus: hDFCGF Assay for Collagen III Biomarker Activity (AID 2283056); details: primary human foreskin fibroblasts; actives raise or lower the signal
Method in brief: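 Human foreskin fibroblast primary cultures sampled 24 h after dosing; Collagen III quantified by ELISA. Signal fitted bidirectionally against DMSO baseline.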

[7] = read-out: Epidermal growth factor receptor (EGFR), EGFR (gene 1956); assay: BSK_hDFCGF_EGFR: BioMAP Diversity Plus: hDFCGF Assay for Epidermal growth factor receptor (EGFR) Biomarker Activity (AID 2283057); details: primary human foreskin fibroblasts; actives raise or lower the signal
Method in brief: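 Primary human foreskin fibroblasts were exposed to compound for 24 h, after which cell-surface EGFR was quantified by ELISA. Activity was fitted bidirectionally against the DMSO negative control as baseline.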

[8] = read-out: Interleukin-8 (IL8), CXCL8 (gene 3576); assay: BSK_hDFCGF_IL8: BioMAP Diversity Plus: hDFCGF Assay for Interleukin-8 (IL8) Biomarker Activity (AID 2283058); details: primary human foreskin fibroblasts; actives raise or lower the signal
Method in brief: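 Primary human foreskin fibroblasts (hDFCGF system) dosed with chemical; IL-8 measured by ELISA 24 hours later. Bidirectional curve fitting relative to DMSO baseline; cytotoxicity tracked in parallel cultures by SRB total protein staining.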

[9] = BSK_hDFCGF_Proliferation: Cell Proliferation Assessment in the BioMAP Diversity Plus: hDFCGF Assay (AID 2283059); details: primary human foreskin fibroblasts;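 also: curves fitted for both rise and fall of signal versus DMSO baseline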
Method in brief: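 Steps: dose primary human dermal fibroblasts (foreskin); […] fix in 10% TCA; stain with 0.1% SRB; read 560 nm; fit gain or loss of signal against DMSO.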

[10] = read-out: Macrophage colony-stimulating factor (MCSF), CSF1 (gene 1435); assay: BSK_hDFCGF_MCSF: BioMAP Diversity Plus: hDFCGF Assay for Macrophage colony-stimulating factor (MCSF) Biomarker Activity (AID 2283060); details: primary human foreskin fibroblasts; actives raise or lower the signal
Method in brief: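 Human foreskin fibroblast primary cultures; M-CSF measured by ELISA 24 hours after chemical dosing. Bidirectional fitting relative to DMSO, with overt cytotoxicity tracked by parallel SRB total-protein staining (0.1% SRB, 10% TCA fixation, 560 nm).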

[11] = BSK_hDFCGF_SRB: Viability Assessment in the BioMAP Diversity Plus: hDFCGF Assay (AID 2283061); details: primary human foreskin fibroblasts;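 also: cells exposed to compound for 24 h before the read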
Method in brief: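 Human foreskin fibroblasts in 96-well plates were treated 24 h. Total protein was measured by 0.1% SRB staining after 10% TCA fixation, read at 560 nm. Data were fitted bidirectionally against DMSO.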

[12] = read-out: TIMP metallopeptidase inhibitor 1 (TIMP1), TIMP1 (gene 7076); assay: BSK_hDFCGF_TIMP1: BioMAP Diversity Plus: hDFCGF Assay for TIMP metallopeptidase inhibitor 1 (TIMP1) Biomarker Activity (AID 2283062); details: primary human foreskin fibroblasts; actives raise or lower the signal
Method in brief: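 Human foreskin fibroblast primary cultures dosed for 24 h; secreted/surface TIMP-1 quantified by ELISA. Bidirectional curve fitting against DMSO baseline; cytotoxicity tracked in parallel cultures by SRB total-protein staining.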

[13] = read-out: Monokine induced gamma interferon (MIG), CXCL9 (gene 4283); assay: BSK_hDFCGF_MIG: BioMAP Diversity Plus: hDFCGF Assay for Monokine induced gamma interferon (MIG) Biomarker Activity (AID 2283063); details: primary human foreskin fibroblasts; actives raise or lower the signal
Method in brief: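 MIG/CXCL9 measured by ELISA 24 h after dosing primary human skin fibroblasts. Activity fitted in both directions against DMSO controls. Cytotoxicity was checked in parallel cultures by SRB staining read at 560 nm.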

[14] = read-out: Matrix Metallopeptidase 1 (MMP1), MMP1 (gene 4312); assay: BSK_hDFCGF_MMP1: BioMAP Diversity Plus: hDFCGF Assay for Matrix Metallopeptidase 1 (MMP1) Biomarker Activity (AID 2283064); details: primary human foreskin fibroblasts; actives raise or lower the signal
Method in brief: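 hDFCGF primary fibroblasts (human foreskin); chemical added; 24 h; MMP1 by ELISA; bidirectional fit vs DMSO.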

[15] = read-out: Vascular cell adhesion molecule 1 (VCAM1), VCAM1 (gene 7412); assay: BSK_hDFCGF_VCAM1: BioMAP Diversity Plus: hDFCGF Assay for Vascular cell adhesion molecule 1 (VCAM1) Biomarker Activity (AID 2283065); details: primary human foreskin fibroblasts; actives raise or lower the signal;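 as to AC50: VCAM-1 protein level quantified by ELISA after 24 h chemical exposure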
Method in brief: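 Human foreskin fibroblast primary cells dosed with chemical, VCAM-1 measured by ELISA at 24 h. Bidirectional curve fitting relative to DMSO as negative control/baseline.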

[16] = read-out: Plasminogen activator inhibitor-1 (PAI1), SERPINE1 (gene 5054); assay: BSK_hDFCGF_PAI1: BioMAP Diversity Plus: hDFCGF Assay for Plasminogen activator inhibitor-1 (PAI1) Biomarker Activity (AID 2283066); details: primary human foreskin fibroblasts; actives raise or lower the signal
Method in brief: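 Human foreskin fibroblasts in the hDFCGF system were dosed with compound for 24 h; PAI-1 was quantified by ELISA. Bidirectional curve fitting used DMSO as negative control and baseline.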

[17] = read-out: Intercellular Adhesion Molecule 1 (ICAM1), ICAM1 (gene 3383); assay: BSK_KF3CT_ICAM1: BioMAP Diversity Plus: KF3CT Assay for Intercellular Adhesion Molecule 1 (ICAM1) Biomarker Activity (AID 2283067); details: primary human keratinocytes with fibroblasts; actives raise or lower the signal
Method in brief: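 Human keratinocyte–foreskin fibroblast co-culture was treated for 24 h. Cell-surface ICAM-1 was quantified by ELISA, fitted bidirectionally relative to DMSO. Cytotoxicity was checked in parallel cultures by SRB total-protein staining.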

[18] = read-out: Interferon-gamma inducible Protein 10 (IP10), CXCL10 (gene 3627); assay: BSK_KF3CT_IP10: BioMAP Diversity Plus: KF3CT Assay for Interferon-gamma inducible Protein 10 (IP10) Biomarker Activity (AID 2283068); details: primary human keratinocytes with fibroblasts; actives raise or lower the signal
Method in brief: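 KF3CT co-culture (keratinocytes + foreskin fibroblasts), 24 h compound, IP-10 by ELISA; bidirectional fit vs DMSO baseline.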

[19] = BSK_KF3CT_SRB: Viability Assessment in the BioMAP Diversity Plus: KF3CT Assay (AID 2283069); details: primary human keratinocytes with fibroblasts;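 also: total protein by sulforhodamine B staining as a cytotoxicity measure; read 24 h after compound addition; fitted for both signal gain and loss against DMSO baseline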
Method in brief: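 Keratinocytes co-cultured with foreskin fibroblasts (human primary); chemical added, 24 h; fix 10% TCA, stain 0.1% SRB, A560. Bidirectional fit vs DMSO.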

[20] = read-out: Interleukin-1 alpha (IL1a), IL1A (gene 3552); assay: BSK_KF3CT_IL1a: BioMAP Diversity Plus: KF3CT Assay for Interleukin-1 alpha (IL1a) Biomarker Activity (AID 2283070); details: primary human keratinocytes with fibroblasts; actives raise or lower the signal
Method in brief: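 Chemicals were dosed onto co-cultured human keratinocytes and foreskin fibroblasts, IL-1a was quantified by ELISA at 24 h, and activity was fitted in both directions relative to DMSO controls.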

Measured: AC50

NCc1cccc(C2CCN(C(=O)c3ccc(C#Cc4ccccc4F)o3)CC2)c1
inactive: [2]
active: [1] 4.76 µM | [3] 8.64 µM | [4] 30.7 µM | [5] 15.9 µM | [6] 5.12 µM | [7] 12.6 µM | [8] 11.9 µM | [9] 5.81 µM | [10] 7.78 µM | [11] 10.1 µM | [12] 11.8 µM | [13] 11.7 µM | [14] 11 µM | [15] 7.78 µM | [16] 7.77 µM | [17] 29.6 µM | [18] 12.4 µM | [19] 5.34 µM | [20] 12.3 µM

Oc1ccc2ccccc2c1
inactive: [1] | [2] | [3] | [4] | [5] | [7] | [8] | [9] | [10] | [11] | [12] | [13] | [14] | [15] | [16] | [17] | [18] | [19] | [20]

O=C(OCCCCCCOC(=O)c1ccccc1)c1ccccc1
active: [1] 15.9 µM
inactive: [2] | [3] | [4] | [5] | [7] | [8] | [9] | [10] | [11] | [12] | [13] | [14] | [15] | [16] | [17] | [18] | [19] | [20]

CC(C)(C)c1csc(-c2cc3cc(OCc4ccccc4CC(=O)O)ccc3o2)n1
inactive: [1] | [2] | [4] | [7]
active: [3] 10.2 µM | [5] 15.4 µM | [8] 18.4 µM | [9] 9.8 µM | [10] 13 µM | [11] 17.2 µM | [12] 15.5 µM | [13] 15.2 µM | [14] 14.5 µM | [15] 10.1 µM | [17] 24.3 µM | [18] 9.6 µM | [19] 12.6 µM | [20] 33 µM

CCCCOC(=O)c1ccc(O)cc1
active: [9] 20 µM
inactive: [1] | [2] | [3] | [4] | [5] | [7] | [8] | [10] | [11] | [12] | [13] | [14] | [15] | [16] | [17] | [18] | [19] | [20]
